# The source made the active and inactive calls. How the source made its calls: active means hit-call score of the fitted dose curve at least 0.9, where 1 is the maximum; inactive means score below 0.9.
# Assays:
# [1] = ATG_E_Box_CIS: Attagene CIS-FACTORIAL HepG2 Assay for human Enhancer Box (E-box) (AID 2282936); conditions: HepG2 E-box cis-reporter transcription, actives raise or lower the signal
# In short: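 DMSO served as negative control and baseline for bidirectional fitting. Human hepatoma HepG2 cells, transiently transfected with cis-reporter constructs, were dosed 24 h; reporter mRNA read by RT-PCR and capillary electrophoresis.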
# [2] = ATG_M_61_CIS: Attagene CIS-FACTORIAL HepG2 Assay for M61 Transcription Factor (Internal Marker) (AID 2282937); conditions: HepG2 Attagene CIS-FACTORIAL M61 internal marker reporter; actives raise or lower the signal
# In short: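 Cells were transfected with reporter units under cis-regulatory promoters, treated with chemicals for 24 h, then lysed for RNA. Reporter transcripts were quantified by RT-PCR and capillary electrophoresis, and activity was fitted bidirectionally against DMSO.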
# [3] = ATG_EGR_CIS: Attagene CIS-FACTORIAL HepG2 Assay for human Early Growth Response 1 (EGR1) (AID 2282938); conditions: HepG2 Attagene CIS-FACTORIAL EGR reporter mRNA; actives raise or lower the signal
# In short: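 Endogenous TF activity in HepG2 liver cells was gauged through cis-promoter reporter constructs transiently transfected. After 24 h dosing, reporter mRNA was quantified by RT-PCR and capillary electrophoresis, and curves fitted in both directions versus DMSO.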
# [4] = ATG_M_19_CIS: Attagene CIS-FACTORIAL HepG2 Assay for M19 Transcription Factor (Internal Marker) (AID 2282939); conditions: HepG2 Attagene CIS-FACTORIAL M19 internal marker reporter; actives raise or lower the signal
# In short: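 Following a 24 h exposure, RNA from transfected HepG2 cells was reverse-transcribed, PCR-amplified with reporter-specific primers, end-labelled with 6-FAM and HpaI-digested before capillary separation. Values represent gain or loss versus DMSO.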
# [5] = ATG_Ets_CIS: Attagene CIS-FACTORIAL HepG2 Assay for human Erythroblast Transformation Specific (ETS) (AID 2282941); conditions: HepG2 ETS cis-reporter transcription, actives raise or lower the signal
# In short: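 Steps: transfect HepG2 with multiple reporter units; treat compound 24 h; isolate RNA, DNase-treat, reverse-transcribe; PCR-amplify, label with 6-FAM, digest with HpaI; separate by capillary electrophoresis. Activity fitted both directions versus DMSO.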
# [6] = target: Hepatocyte nuclear factor 3-beta (Homo sapiens) (UniProt Q9Y261); assay: ATG_FoxA2_CIS: Attagene CIS-FACTORIAL HepG2 Assay for human Forkhead box A2 (FOXA2) (AID 2282942); conditions: HepG2 cis-reporter transcription factor activity, 24 h; actives raise or lower the signal
# In short: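 Endogenous transcription factor activity was read in HepG2 cells carrying transiently transfected cis-promoter reporter units. After 24 h dosing, reporter mRNA was quantified by RT-PCR and capillary electrophoresis, and values fitted bidirectionally versus DMSO.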
# [7] = ATG_FoxO_CIS: Attagene CIS-FACTORIAL HepG2 Assay for human Forkhead box O (FoxO) (AID 2282943); conditions: HepG2 Attagene cis-reporter, FoxO element, mRNA; actives raise or lower the signal
# In short: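 HepG2, transient MRTU transfection (cis element, endogenous TFs). Dose 24 h. TriZol RNA → oligo(dT) RT → PCR → 6-FAM primer extension → HpaI cut → CE. Gain/loss vs DMSO.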
# [8] = ATG_GATA_CIS: Attagene CIS-FACTORIAL HepG2 Assay for human GATA Binding Protein (AID 2282944); conditions: HepG2 GATA cis-element reporter, Attagene multiplex mRNA; actives raise or lower the signal
# In short: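 DMSO serves as negative control and baseline for bidirectional fitting of reporter mRNA changes. HepG2 cells bearing transiently transfected cis-promoter reporters were exposed 24 h; transcripts detected via RT-PCR and capillary electrophoresis.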
# [9] = ATG_GLI_CIS: Attagene CIS-FACTORIAL HepG2 Assay for human Zinc Finger Protein GLI1 (AID 2282945); conditions: HepG2, Attagene cis-factorial reporter mRNA, GLI element; actives raise or lower the signal
# In short: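 Bidirectional curve fits relative to DMSO, using reporter mRNA levels from RT-PCR plus capillary electrophoresis. Cells were HepG2 transiently carrying cis-regulated reporter constructs, harvested 24 h after dosing.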
# [10] = ATG_ISRE_CIS: Attagene CIS-FACTORIAL HepG2 Assay for human Interferon Regulatory Factor 1 (IRF1) binding to an Interferon-Stimulated Response Element (ISRE) (AID 2282948); conditions: HepG2 ISRE cis-reporter (Attagene), mRNA transcription readout; actives raise or lower the signal
# In short: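 Transfected HepG2 (multiple reporter transcription units, cis elements) dosed 24 h. RNA → oligo(dT) RT → PCR → 6-FAM primer extension → HpaI → CE. DMSO = negative control/baseline.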
# [11] = ATG_M_32_CIS: Attagene CIS-FACTORIAL HepG2 Assay for M32 Transcription Factor (Internal Marker) (AID 2282949); conditions: HepG2 Attagene cis-factorial M32 reporter, mRNA; actives raise or lower the signal;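 further: background control marker of the multiplexed CIS panel rather than a real target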
# In short: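 Internal background marker read-out: RT-PCR/capillary electrophoresis fluorescence of reporter transcripts from transiently transfected HepG2 cells after 24 h chemical exposure. Activity fitted bidirectionally relative to DMSO negative control.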
# [12] = ATG_M_06_CIS: Attagene CIS-FACTORIAL HepG2 Assay for M06 Transcription Factor (Internal Marker) (AID 2282950); conditions: HepG2 Attagene CIS-FACTORIAL M06 internal marker reporter; actives raise or lower the signal
# In short: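 Fluorescence-labelled RT-PCR products from cis-promoter reporter units, cut with HpaI and resolved by capillary electrophoresis, give the signal. Cells are human HepG2, dosed for 24 h. Serves as background control, fitted relative to DMSO.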
# [13] = target: Hypoxia-inducible factor 1-alpha (Homo sapiens) (UniProt Q16665); assay: ATG_HIF1a_CIS: Attagene CIS-FACTORIAL HepG2 Assay for human Hypoxia Inducible Factor 1 (HIF1A) (AID 2282951); conditions: HepG2 Attagene cis-factorial HIF1a reporter transcription; actives raise or lower the signal
# In short: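 Measures endogenous transcription-factor activity through cis-regulated reporter mRNA in HepG2. Cells dosed 24 h; transcripts quantified by RT-PCR with 6-FAM-labelled products separated by capillary electrophoresis; DMSO serves as negative control.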
# [14] = target: Hepatocyte nuclear factor 6 (Homo sapiens) (UniProt Q9UBC0); assay: ATG_HNF6_CIS: Attagene CIS-FACTORIAL HepG2 Assay for human Hepatocyte Nuclear Factor 6 (HNF6) (AID 2282952); conditions: HepG2 Attagene cis-factorial HNF6 reporter transcription; actives raise or lower the signal
# In short: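 Cells are HepG2 carrying transiently transfected cis-promoter reporter units. Treatment lasts 24 h, after which reporter transcripts are reverse-transcribed, amplified, FAM-labelled and sized by capillary electrophoresis. DMSO serves as baseline.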
# [15] = ATG_MRE_CIS: Attagene CIS-FACTORIAL HepG2 Assay for human Metal Responsive Element (MRE) (AID 2282954); conditions: HepG2 MRE cis-reporter transcription, Attagene multiplex; actives raise or lower the signal
# In short: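 After a 24 h chemical exposure, transiently transfected HepG2 cells yield RNA whose reporter sequences are amplified, FAM-labelled and sized by capillary electrophoresis. Curves are fitted bidirectionally relative to DMSO.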
# [16] = target: Bile acid receptor (Homo sapiens) (UniProt Q96RI1); assay: ATG_IR1_CIS: Attagene CIS-FACTORIAL HepG2 Assay for human Nuclear Receptor Subfamily 1 Group H Member 4 (NR1H4), IR1 submotif (AID 2282946); conditions: IR1 reporter transcription, actives raise or lower the signal
# In short: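 Cells (human HepG2) carry transiently transfected cis-promoter reporter transcription units. Compounds are incubated 24 h, total RNA is reverse-transcribed and amplified, and labelled fragments are resolved by capillary electrophoresis. Curves use DMSO as baseline.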
# [17] = ATG_GRE_CIS: Attagene CIS-FACTORIAL HepG2 Assay for human Glucocorticoid Response Elements (GRE) (AID 2282947); conditions: HepG2 GRE cis-reporter, Attagene multiplex mRNA; actives raise or lower the signal
# In short: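 Assay uses human hepatoma HepG2 cells transfected with cis-promoter reporter units, exposed 24 h. mRNA from reporters detected by RT-PCR plus capillary electrophoresis; DMSO serves as negative control and baseline.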
# [18] = target: Paired box protein Pax-6 (Homo sapiens) (UniProt P26367); assay: ATG_Pax6_CIS: Attagene CIS-FACTORIAL HepG2 Assay for human Paired Box 6 (PAX6) (AID 2282956); conditions: HepG2 CIS-FACTORIAL PAX6 reporter transcription, RNA readout; actives raise or lower the signal
# In short: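 Transient MRTU transfection of HepG2 → compound exposure 24 h → TriZol RNA, oligo(dT) RT → PCR, 6-FAM primer extension, HpaI cut → capillary electrophoresis; activity fitted both directions against DMSO.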
# [19] = target: Heat shock factor protein 1 (Homo sapiens) (UniProt Q00613); assay: ATG_HSE_CIS: Attagene CIS-FACTORIAL HepG2 Assay for human Heat Shock Transcription Factor 1 (HSE) (AID 2282953); conditions: HepG2 HSE cis-reporter, Attagene RNA transcription; actives raise or lower the signal
# In short: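 After a 24 h incubation with test chemical, transfected HepG2 cells were harvested for RNA; reporter transcripts were measured by RT-PCR and capillary electrophoresis. Values reflect gain or loss of signal relative to DMSO.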
# [20] = ATG_PBREM_CIS: Attagene CIS-FACTORIAL HepG2 Assay for human Phenobarbital-responsive Enhancer Module (PBREM) (AID 2282955); conditions: HepG2 PBREM cis-reporter, Attagene multiplexed transcription; actives raise or lower the signal
# In short: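 Fluorescence of labelled reporter cDNA fragments, resolved by capillary electrophoresis, gives mRNA induction in transfected HepG2 cells treated for 24 h; DMSO serves as negative control and baseline.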
# Chain of Hepatocyte nuclear factor 6 (Homo sapiens) (Q9UBC0 whole entry, looked up): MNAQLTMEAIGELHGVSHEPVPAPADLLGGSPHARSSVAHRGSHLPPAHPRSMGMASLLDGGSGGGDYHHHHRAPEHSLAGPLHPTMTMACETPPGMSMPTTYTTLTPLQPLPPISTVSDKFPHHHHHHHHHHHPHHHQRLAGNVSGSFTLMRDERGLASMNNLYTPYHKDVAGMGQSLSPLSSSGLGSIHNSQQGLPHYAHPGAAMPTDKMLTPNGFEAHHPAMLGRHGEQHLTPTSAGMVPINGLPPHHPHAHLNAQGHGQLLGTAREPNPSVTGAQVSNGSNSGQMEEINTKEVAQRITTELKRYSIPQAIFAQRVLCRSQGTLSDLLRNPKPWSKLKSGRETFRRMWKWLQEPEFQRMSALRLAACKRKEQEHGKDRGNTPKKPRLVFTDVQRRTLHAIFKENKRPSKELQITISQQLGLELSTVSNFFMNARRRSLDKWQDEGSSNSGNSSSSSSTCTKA
# Chain of Hypoxia-inducible factor 1-alpha (Homo sapiens) (Q16665 whole entry, looked up): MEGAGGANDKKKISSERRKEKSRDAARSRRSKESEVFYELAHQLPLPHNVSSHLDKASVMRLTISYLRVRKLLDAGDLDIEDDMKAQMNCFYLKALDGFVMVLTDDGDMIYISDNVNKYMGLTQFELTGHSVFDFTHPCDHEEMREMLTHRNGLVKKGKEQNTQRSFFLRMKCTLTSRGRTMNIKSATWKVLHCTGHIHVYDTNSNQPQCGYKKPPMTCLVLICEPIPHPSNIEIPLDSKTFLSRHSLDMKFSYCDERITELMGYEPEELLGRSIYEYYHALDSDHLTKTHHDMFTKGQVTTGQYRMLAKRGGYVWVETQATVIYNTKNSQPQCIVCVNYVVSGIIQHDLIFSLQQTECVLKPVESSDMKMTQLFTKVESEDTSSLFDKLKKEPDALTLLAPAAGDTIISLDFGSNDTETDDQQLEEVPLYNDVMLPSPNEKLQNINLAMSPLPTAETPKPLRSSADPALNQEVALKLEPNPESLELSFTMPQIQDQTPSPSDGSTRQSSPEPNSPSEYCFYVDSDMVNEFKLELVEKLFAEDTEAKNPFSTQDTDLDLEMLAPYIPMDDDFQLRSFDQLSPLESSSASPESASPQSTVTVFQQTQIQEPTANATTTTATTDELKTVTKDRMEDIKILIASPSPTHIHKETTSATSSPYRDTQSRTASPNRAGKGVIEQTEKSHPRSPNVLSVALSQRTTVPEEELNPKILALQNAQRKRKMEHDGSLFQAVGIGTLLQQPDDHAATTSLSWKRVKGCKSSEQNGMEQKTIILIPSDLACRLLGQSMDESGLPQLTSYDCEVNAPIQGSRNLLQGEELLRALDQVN
# Chain of Paired box protein Pax-6 (Homo sapiens) (P26367 whole entry, looked up): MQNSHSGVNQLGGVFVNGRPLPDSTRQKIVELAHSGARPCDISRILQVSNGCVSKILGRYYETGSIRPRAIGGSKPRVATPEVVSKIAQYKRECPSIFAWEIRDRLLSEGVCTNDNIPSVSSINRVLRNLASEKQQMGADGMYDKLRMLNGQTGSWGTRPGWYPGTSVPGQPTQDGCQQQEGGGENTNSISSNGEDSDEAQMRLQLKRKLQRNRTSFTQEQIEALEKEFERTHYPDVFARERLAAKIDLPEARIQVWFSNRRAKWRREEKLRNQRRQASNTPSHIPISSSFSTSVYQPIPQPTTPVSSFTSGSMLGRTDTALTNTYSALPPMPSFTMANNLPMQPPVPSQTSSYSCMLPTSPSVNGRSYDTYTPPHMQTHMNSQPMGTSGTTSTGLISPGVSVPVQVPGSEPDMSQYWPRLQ
# Chain of Bile acid receptor (Homo sapiens) (Q96RI1 whole entry, looked up, the tested form may be a part): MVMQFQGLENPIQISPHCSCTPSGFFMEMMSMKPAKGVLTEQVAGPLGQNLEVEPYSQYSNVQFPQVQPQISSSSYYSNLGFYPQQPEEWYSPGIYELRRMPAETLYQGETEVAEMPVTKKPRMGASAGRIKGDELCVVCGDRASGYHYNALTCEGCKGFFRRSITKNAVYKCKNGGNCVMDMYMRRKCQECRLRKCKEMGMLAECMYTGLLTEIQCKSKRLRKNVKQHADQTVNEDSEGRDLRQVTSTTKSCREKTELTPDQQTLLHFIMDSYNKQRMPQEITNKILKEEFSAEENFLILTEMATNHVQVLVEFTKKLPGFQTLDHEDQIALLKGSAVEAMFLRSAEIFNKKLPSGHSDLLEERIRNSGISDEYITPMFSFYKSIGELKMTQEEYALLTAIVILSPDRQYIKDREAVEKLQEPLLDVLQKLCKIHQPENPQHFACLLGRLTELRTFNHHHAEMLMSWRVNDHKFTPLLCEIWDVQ
# Chain of Hepatocyte nuclear factor 3-beta (Homo sapiens) (Q9Y261 whole entry, looked up): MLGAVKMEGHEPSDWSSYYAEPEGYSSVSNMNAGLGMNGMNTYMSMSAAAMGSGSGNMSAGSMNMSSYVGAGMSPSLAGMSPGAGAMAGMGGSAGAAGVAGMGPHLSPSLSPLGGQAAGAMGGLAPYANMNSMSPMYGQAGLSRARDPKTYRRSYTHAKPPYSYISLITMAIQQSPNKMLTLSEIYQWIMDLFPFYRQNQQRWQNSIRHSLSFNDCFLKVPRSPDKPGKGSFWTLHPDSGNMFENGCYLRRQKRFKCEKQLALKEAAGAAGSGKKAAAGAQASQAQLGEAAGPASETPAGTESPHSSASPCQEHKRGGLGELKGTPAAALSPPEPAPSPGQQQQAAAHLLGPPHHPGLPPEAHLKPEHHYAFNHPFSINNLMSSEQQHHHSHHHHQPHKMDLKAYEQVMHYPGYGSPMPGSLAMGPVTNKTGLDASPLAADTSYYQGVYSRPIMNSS
# Chain of Heat shock factor protein 1 (Homo sapiens) (Q00613 whole entry, looked up): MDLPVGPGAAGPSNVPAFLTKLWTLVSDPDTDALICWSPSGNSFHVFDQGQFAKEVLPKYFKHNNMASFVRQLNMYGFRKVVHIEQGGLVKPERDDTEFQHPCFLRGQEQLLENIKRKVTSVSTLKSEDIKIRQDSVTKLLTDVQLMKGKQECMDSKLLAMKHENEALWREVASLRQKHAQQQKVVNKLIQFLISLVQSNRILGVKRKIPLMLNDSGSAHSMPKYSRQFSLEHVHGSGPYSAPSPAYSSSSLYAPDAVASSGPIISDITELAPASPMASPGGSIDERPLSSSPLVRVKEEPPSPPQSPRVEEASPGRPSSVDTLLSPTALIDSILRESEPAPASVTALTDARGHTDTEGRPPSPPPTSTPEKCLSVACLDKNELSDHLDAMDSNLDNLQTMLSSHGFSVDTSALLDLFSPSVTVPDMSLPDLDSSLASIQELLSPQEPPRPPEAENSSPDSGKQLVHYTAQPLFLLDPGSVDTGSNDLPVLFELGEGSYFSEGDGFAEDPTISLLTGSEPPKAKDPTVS
smiles,measurement,setting,value
CC(C)(C)C(O)(CCc1ccc(Cl)cc1)Cn1cncn1 (centres undefined),outcome,[1],inactive
same,outcome,[2],inactive
same,outcome,[3],inactive
same,outcome,[4],inactive
same,outcome,[5],inactive
same,outcome,[6],inactive
same,outcome,[7],inactive
same,outcome,[8],inactive
same,outcome,[9],inactive
same,outcome,[10],inactive
same,outcome,[11],inactive
same,outcome,[12],inactive
same,outcome,[13],inactive
same,outcome,[14],inactive
same,AC50,[15],100 µM (active)
Nc1ccc([N+](=O)[O-])cc1,outcome,[1],inactive
same,outcome,[2],inactive
same,outcome,[3],inactive
same,outcome,[4],inactive
same,outcome,[5],inactive
same,outcome,[6],inactive
same,outcome,[7],inactive
same,outcome,[9],inactive
same,outcome,[16],inactive
same,outcome,[10],inactive
same,outcome,[11],inactive
same,outcome,[12],inactive
same,outcome,[13],inactive
same,outcome,[14],inactive
same,outcome,[15],inactive
c1ccc(N=Nc2ccccc2)cc1,outcome,[1],inactive
same,outcome,[2],inactive
same,outcome,[3],inactive
same,outcome,[4],inactive
same,outcome,[5],inactive
same,outcome,[6],inactive
same,outcome,[7],inactive
same,outcome,[9],inactive
same,outcome,[17],inactive
same,outcome,[10],inactive
same,outcome,[11],inactive
same,outcome,[12],inactive
same,outcome,[13],inactive
same,outcome,[14],inactive
same,outcome,[15],inactive
same,outcome,[18],inactive
ClCCOCCCl,outcome,[1],inactive
same,outcome,[2],inactive
same,outcome,[3],inactive
same,outcome,[4],inactive
same,outcome,[5],inactive
same,outcome,[6],inactive
same,outcome,[7],inactive
same,outcome,[9],inactive
same,outcome,[16],inactive
same,outcome,[10],inactive
same,outcome,[11],inactive
same,outcome,[12],inactive
same,outcome,[13],inactive
same,outcome,[14],inactive
same,outcome,[15],inactive
same,outcome,[18],inactive
Cc1ccc([N+](=O)[O-])cc1,outcome,[1],inactive
same,outcome,[2],inactive
same,outcome,[3],inactive
same,outcome,[4],inactive
same,outcome,[5],inactive
same,outcome,[6],inactive
same,outcome,[7],inactive
same,outcome,[9],inactive
same,outcome,[17],inactive
same,outcome,[10],inactive
same,outcome,[11],inactive
same,outcome,[12],inactive
same,outcome,[13],inactive
same,outcome,[14],inactive
same,outcome,[15],inactive
O=C(Oc1ccc(Br)cc1)N1CCN2CCC1CC2,outcome,[1],inactive
same,outcome,[2],inactive
same,outcome,[3],inactive
same,outcome,[4],inactive
same,outcome,[5],inactive
same,outcome,[6],inactive
same,outcome,[7],inactive
same,outcome,[9],inactive
same,outcome,[10],inactive
same,outcome,[11],inactive
same,outcome,[12],inactive
same,AC50,[13],34.6 µM (active)
same,outcome,[14],inactive
same,outcome,[19],inactive
same,outcome,[15],inactive
same,outcome,[18],inactive
Oc1ccccc1Cl,outcome,[1],inactive
same,outcome,[2],inactive
same,outcome,[3],inactive
same,outcome,[4],inactive
same,outcome,[5],inactive
same,outcome,[6],inactive
same,outcome,[7],inactive
same,outcome,[9],inactive
same,outcome,[10],inactive
same,outcome,[11],inactive
same,outcome,[12],inactive
same,outcome,[13],inactive
same,outcome,[14],inactive
same,outcome,[15],inactive
same,outcome,[20],inactive
CCN(CC)N=O,outcome,[1],inactive
same,outcome,[2],inactive
same,outcome,[3],inactive
same,outcome,[4],inactive
same,outcome,[5],inactive
same,outcome,[6],inactive
same,outcome,[7],inactive
same,outcome,[9],inactive
same,outcome,[16],inactive
same,outcome,[10],inactive
same,outcome,[11],inactive
same,outcome,[12],inactive
same,outcome,[13],inactive
same,outcome,[14],inactive
same,outcome,[15],inactive
same,outcome,[18],inactive

# From PubChem BioAssay (EPA / NIEHS)
